Calls of active or inactive are those of the source. Rule for the calls: active = hit-call score of the fitted dose curve at least 0.9, where 1 is the maximum; inactive = score below 0.9.
Target: human Cholecystokinin Receptor CCK1 (CCKA) Agonism, CCKAR (gene 886) (UniProt P32238)
Assay: ERF_TW_GPCR_hCCKAR: Eurofins (ERF) G Protein-Coupled Receptor (GPCR) Radioligand Binding LeadHunter Assay for human Cholecystokinin Receptor CCK1 (CCKA) Agonism
Experimental: ERF_TW_GPCR_hCCKAR is a biochemical, single-readout assay that uses extracted gene-proteins in a cell-free assay. Measurements were taken 1 hour after chemical dosing in a 96-well plate. See CCK1 (CCKA) Human Cholecystokinin GPCR Binding (Antagonist Radioligand) Assay, Panlabs.ERF_TW_GPCR_hCCKAR is an assay component calculated from the ERF_TW_GPCR_hCCKAR assay. It is designed to measure radioligand binding using a type of binding reporter as detected by scintillation counting with radiometry technology.Data from the assay component ERF_TW_GPCR_hCCKAR was analyzed at the assay endpoint, ERF_TW_GPCR_hCCKAR, in the positive analysis fitting direction relative to DMSO as the negative control and baseline of activity. Using a type of binding reporter, loss-of-signal activity can be used to understand changes in binding as they relate to gene CCKAR. To generalize the intended target to other relatable targets, this assay endpoint is annotated to the gpcr intended target family, where the subfamily is cholecystokinin.
1321-N1 (human astrocytoma) stably transfected with a plasmid encoding the human recombinant CCK1 receptor are used to prepare membranes in modified HEPES buffer pH 7.4. A 5 ug aliquot of membrane is incubated with 0.11 nM [125I]CCK-8 for […] at 25C. […] Membranes are filtered and washed, the filters are then counted to determine [125I]CCK-8 specifically bound. […]

human Cholecystokinin Receptor CCK1 (CCKA) Agonism, CCKAR (gene 886), sequence (P32238 whole entry, looked up): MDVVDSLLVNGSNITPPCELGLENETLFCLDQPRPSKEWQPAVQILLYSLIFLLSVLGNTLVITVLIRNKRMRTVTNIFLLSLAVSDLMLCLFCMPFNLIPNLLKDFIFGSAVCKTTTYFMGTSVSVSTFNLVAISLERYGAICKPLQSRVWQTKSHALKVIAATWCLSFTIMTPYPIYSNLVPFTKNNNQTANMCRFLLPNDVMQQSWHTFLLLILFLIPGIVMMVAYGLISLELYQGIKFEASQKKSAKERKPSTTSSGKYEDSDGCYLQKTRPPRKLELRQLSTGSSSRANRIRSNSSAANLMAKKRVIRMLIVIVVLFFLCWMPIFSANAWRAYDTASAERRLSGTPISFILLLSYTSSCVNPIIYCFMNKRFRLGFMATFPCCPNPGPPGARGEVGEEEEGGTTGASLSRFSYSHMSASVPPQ

Compound | outcome | AC50
CCCCC[C@H](O)CC(=O)CCc1ccc(O)c(OC)c1 | inactive | –
O=C(/C=C/c1ccc(O)cc1)CC(=O)/C=C/c1ccc(O)cc1 | – | 1.99 µM (active)

Reference: PubChem BioAssay AID2284148 (EPA ToxCast)
